In PubChem BioAssay AID493011 (Sanford-Burnham Center for Chemical Genomics, 2011):
Where “and” joins values, the source holds several entries; their conditions need not be identical. Equal entries are not always repeated. About 1,400 (0.42%) of roughly 330,000 compounds were called active.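 Rule for the calls: active = at least 40% inhibition at 20 µM here, with at most 30% in a related deaminase screen; inactive = the rest.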 The entries come from a sample that favours actives as a whole.

Biological target: DNA dC->dU-editing enzyme APOBEC-3A (Homo sapiens) (UniProt P31941)
Sequence (P31941 whole entry, looked up): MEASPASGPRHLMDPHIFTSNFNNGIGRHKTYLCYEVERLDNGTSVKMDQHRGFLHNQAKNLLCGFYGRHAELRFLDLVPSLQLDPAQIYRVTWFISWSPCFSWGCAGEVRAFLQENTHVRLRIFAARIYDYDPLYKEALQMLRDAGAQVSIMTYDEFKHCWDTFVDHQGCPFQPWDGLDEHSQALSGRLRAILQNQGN
Assay: APOBEC3A ssDNA deaminase inhibitors, primary screen, selectivity assay for APOBEC3G inhibitor project, biochemical, FAM/TAMRA oligo cleavage fluorescence (AID 493011);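 note: plate controls were A3A with DMSO for no effect and wells lacking A3A enzyme for full effect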
Settings: recombinant A3A, FAM/TAMRA ssDNA deamination fluorescence; at 20 µM; active compounds read high

Row | Structure (SMILES) | inhibition
1 | C[N+](C)(CCCCCC[N+](C)(C)CCCN1C(=O)c2cccc3cccc(c23)C1=O)CCCN1C(=O)c2cccc3cccc(c23)C1=O | 46% (active)
2 | CC(C)Cn1c(N2CCN(C(=O)/C=C/c3ccccc3)CC2)nc2ccccc21 | -1.07% (inactive)
3 | C/C(=N\NC(=O)C1(C)CC1(Br)Br)c1ccc(C)cc1C (stereo not drawn) | 3.9% (inactive)
4 | CC1C(c2ccccc2)=[N+]([O-])C2(CCCC2)N1O (stereo not drawn) | 3.6% (inactive)
5 | Cc1ccc(C(=O)NC(=S)Nc2ccc3[nH]c(=O)[nH]c3c2)cc1C | -1.4% (inactive)
6 | O=C1c2cccc3cccc(c23)C(=O)N1CCCCCc1n[nH]c(=S)o1 | -1.78% (inactive)
7 | CCCc1cc(=O)[nH]c(SCc2ccc(C#N)cc2)n1 | -3.79% (inactive)
8 | Cc1ccc(NC(=O)CN(C)C(=O)COC(=O)C(C)(C)Oc2ccc(Cl)cc2)cc1 | 1.01% (inactive)
9 | Cc1ccc(/C=C/C(=O)OCC(=O)NCc2ccc(Cl)cc2)o1 | 1.93% (inactive)
10 | O=C(Nc1cccc(-c2nc3ccccc3[nH]2)c1)c1ccc(C(=O)Nc2cccc(-c3nc4ccccc4[nH]3)c2)cc1 | 52.5% (active)
11 | CCC(C)c1ccc(NC(=S)N2CCCC2)cc1 (stereo not drawn) | -3.82% (inactive)
12 | Cc1cc(SCc2c(F)cccc2Cl)nc(=O)[nH]1 | 1.16% (inactive)
13 | O=C(CN1C(=O)NC2(CCOc3ccccc32)C1=O)Nc1cccc([N+](=O)[O-])c1 (stereo not drawn) | 6.58% (inactive)
14 | CCCCNC(=O)CSc1nc2ccc(NC(=O)CSc3nnc(N)s3)cc2s1 | 75.7% (active)
15 | Cc1ccc(N/N=C2\COC(C)(C)CC2=O)cc1 | -3.88% (inactive)
16 | O=C(c1ccc(CS(=O)(=O)c2ccccc2)o1)N1CCN(c2ccccc2)CC1 | 40% (active)
17 | CN1CCN(S(=O)(=O)c2cccc(C(=O)Nc3sccc3C#N)c2)CC1 | 0.346% (inactive)
18 | CCOc1cc(C)c(S(=O)(=O)NCc2ccccn2)cc1C | -6.13% (inactive)
19 | N#Cc1c(NC(=O)c2ccc(N3CCOCC3)c([N+](=O)[O-])c2)sc2c1CCCC2 | 2.01% (inactive)
20 | CSc1nnc(SCc2nc3sc(C(=O)O)c(C)c3c(=O)[nH]2)s1 | 65.8% (active)

Row | Structure (SMILES) | inhibition
21 | COc1ccc(CNc2nnnn2C)cc1 | 63.5% (active)
22 | CS(=O)(=O)NCc1ccc(C(=O)NCc2ccccc2)cc1 | -3.29% (inactive)
23 | COc1ccc(S(=O)(=O)N2CCCC(C(=O)Nc3ccc(NC(=O)c4ccccn4)cc3)C2)cc1 (stereo not drawn) | 0.311% (inactive)
24 | O=C(NCCCn1ccnc1)c1cc(Br)c(Br)s1 | -1.2% (inactive)
25 | CS(=O)(=O)c1ccc2c(c1)SC1=NC(=O)/C(=C/c3ccco3)C(=N)N12 | 41.6% (active)
26 | CO/N=C(\C(=O)N[C@@H]1C(=O)N2C(C(=O)O)=C(COC(C)=O)CS[C@H]12)c1csc(N)n1 (stereo in doubt) | 2.73% (inactive) and 21.9% (inactive) and -0.539% (inactive)
27 | O=C(NC1(C(F)(F)F)NC(=O)N(Cc2cccnc2)C1=O)c1ccccc1Cl (stereo not drawn) | 0.863% (inactive)
28 | CC(C)c1ccc(C(=O)NCCCc2ccccc2)cc1 | -3.9% (inactive)
29 | COc1ccc(-c2ocnc2C(=O)Nc2ccc3c(c2)CCC3)cc1 | -0.367% (inactive)
30 | O=C(N/N=C\c1cc(Br)c(Br)o1)C1COc2ccccc2O1 (stereo not drawn) | 13.8% (inactive)
31 | O=[N+]([O-])c1cc(S(=O)(=O)N2CCCC2)ccc1NN=C1CCCC1 | -1.16% (inactive)
32 | COc1cccc([C@H](O)Cn2cc(-c3ccc(CON=C(C)C)cc3)nn2)c1 | 2.45% (inactive)
33 | CC(/C=C/c1ccccc1)=N\NC(=O)C1CC1(C)c1ccccc1 (stereo not drawn) | 59.5% (active)
34 | CCOc1ccc(CNC(=O)C2CC(=O)N(C3CCCC3)C2)cc1OC (stereo not drawn) | -5.29% (inactive)
35 | CC(=O)c1cccc(NC(=O)c2cc(C)nn2-c2ccccc2)c1 | -0.424% (inactive)
36 | CCN1C(=O)N[C@@H](CCc2ccccc2)C(C(=O)OC)=C1C | -3.29% (inactive)
37 | Cc1ccc(CSc2nsc(C)c2C#N)cc1 | -2.03% (inactive)
38 | C[N+]1(CC(O)COc2ccccc2)CCN(C(=O)c2ccc([N+](=O)[O-])cc2)CC1 (stereo not drawn) | 67.8% (active)
39 | COc1ccc(CCNC(=O)COC(=O)c2cnc(Cl)c(Cl)c2)cc1 | 4.13% (inactive)
40 | COc1ccc(C(=O)NC2(C(F)(F)F)NC(=O)N(CCCc3ccccc3)C2=O)c(OC)c1OC (stereo not drawn) | 1.49% (inactive)

Row | Structure (SMILES) | inhibition
41 | C/C(=N\NC(=O)c1cc(-c2ccc(O)cc2)nc2ccccc12)c1cccnc1 | -0.382% (inactive)
42 | CN(C)S(=O)(=O)c1ccc(N2CCCC2)c(C(=O)Nc2cccc(F)c2)c1 | -1.6% (inactive)
43 | O=C(Nc1ccc(Cl)cc1)Nc1ccc(Oc2cccnc2)nc1 | -3.23% (inactive)
44 | COc1ccc(C)cc1NC(=O)CN1c2cccc3cccc(c23)S1(=O)=O | -2.73% (inactive)
45 | CC[n+]1cc(C)ccc1/C=C/c1ccc(N(C)C)cc1 | 64.4% (active)
46 | COC(=O)C1=C(C)N(Cc2ccccc2)C(=NCCCOC(C)C)N[C@H]1c1ccccc1 | 45.5% (active)
47 | COc1ccccc1CN1CCN(C(c2ccccc2)c2ccccc2)CC1 | -1.76% (inactive)
48 | CN(C)/C=C1\C=C(c2ccccc2)OC1=O | 0.636% (inactive)
49 | COCCN1C(=O)c2oc3c(C)cc(C)cc3c(=O)c2C1c1cccc(O)c1 (stereo not drawn) | -3.14% (inactive)
50 | Cc1ccc(CNC(=O)c2ccc(CS(=O)Cc3cccc(Cl)c3)o2)cc1 (stereo not drawn) | -4.67% (inactive)
51 | CCOc1c(OC)cccc1C(=O)NCC1(c2ccccc2)CCCC1 | -3.19% (inactive)
52 | COc1ccc(NC(=O)CN(C)C(=O)/C=C/c2cn(Cc3ccccc3)nc2-c2cccnc2)cc1 | 43.8% (active)
53 | CCN1C(=NCC(C)C)N[C@@H](CCc2ccccc2)[C@H](C(=O)NCC(C)C)[C@H]1C | 53.8% (active)
54 | O=C(C[n+]1cc(Br)cc2ccccc21)c1ccc(F)cc1 | -1.32% (inactive)
55 | CCc1c(C)nc2ncnn2c1N1CCC(C(=O)NCc2ccc3c(c2)OCO3)CC1 | 2.23% (inactive)
56 | CCCCNC(=O)N1CCCC(N(C)CCc2ccc(OC)c(OC)c2)C1 (stereo not drawn) | -3.11% (inactive)
57 | Cc1c(C)c2ccc(OCC(=O)N3CCN(c4cccc(Cl)c4)CC3)cc2oc1=O | 2.08% (inactive)
58 | O=C(COc1ccccc1)Nc1ccc(N2CCN(C(=O)c3cccs3)CC2)cc1 | 3.22% (inactive)
